{
  "source": "the supplement of paper PMC3334620",
  "note": "The full ranking holds about 33,000 sequences; the median of “E-score (-0.5 to 0.5)” is about -0.043, and the highest 2% start at about 0.37. Many of the other results were omitted from the sample, so the highest values are more common in it than they were.",
  "data": [
    {"molecular_target": "T1, Upc2 (UniProt Q12151)", "T1 sequence": "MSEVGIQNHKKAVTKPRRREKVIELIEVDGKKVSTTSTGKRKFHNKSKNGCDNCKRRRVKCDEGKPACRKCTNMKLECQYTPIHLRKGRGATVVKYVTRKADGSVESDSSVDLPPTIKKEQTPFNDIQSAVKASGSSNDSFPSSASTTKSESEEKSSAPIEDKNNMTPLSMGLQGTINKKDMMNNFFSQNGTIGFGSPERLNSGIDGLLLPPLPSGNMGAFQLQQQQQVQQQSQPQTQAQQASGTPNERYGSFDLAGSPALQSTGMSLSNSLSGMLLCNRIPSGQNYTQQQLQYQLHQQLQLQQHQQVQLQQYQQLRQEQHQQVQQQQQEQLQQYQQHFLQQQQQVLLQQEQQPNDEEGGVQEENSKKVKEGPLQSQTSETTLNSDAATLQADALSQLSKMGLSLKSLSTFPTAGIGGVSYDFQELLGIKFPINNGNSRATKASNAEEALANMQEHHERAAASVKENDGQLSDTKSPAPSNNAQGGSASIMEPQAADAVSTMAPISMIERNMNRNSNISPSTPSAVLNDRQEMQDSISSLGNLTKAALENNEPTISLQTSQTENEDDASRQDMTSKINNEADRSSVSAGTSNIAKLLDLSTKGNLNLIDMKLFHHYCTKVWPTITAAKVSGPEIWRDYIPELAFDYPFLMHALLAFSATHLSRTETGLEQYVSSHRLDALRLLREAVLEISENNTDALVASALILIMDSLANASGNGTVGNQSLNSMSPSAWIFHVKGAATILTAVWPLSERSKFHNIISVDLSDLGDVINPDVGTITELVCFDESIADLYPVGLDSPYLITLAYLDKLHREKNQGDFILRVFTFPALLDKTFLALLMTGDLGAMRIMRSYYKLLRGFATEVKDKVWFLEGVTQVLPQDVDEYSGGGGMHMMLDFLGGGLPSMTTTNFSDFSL", "experiment": "PBM E-score (8-mer binding enrichment) (E-score (-0.5 to 0.5)); higher = stronger / more preferred TF binding", "conditions": "protein concentration: 200 nM; construct: GST-full length", "in_short": "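For each ungapped eight-base word taken together with its reverse complement, the Universal PBM Analysis Suite assigned an E-score. Binding data came from GST-tagged yeast transcription factors, applied at about 100-200 nM, on universal all-10-mer Agilent arrays made double-stranded by primer extension. Fluorescent anti-GST marked bound protein, and scans were normalised with masliner.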", "values": [
      {"sequence": "ATGTACTG", "PBM E-score": -0.177},
      {"sequence": "ACTTTATA", "PBM E-score": 0.127},
      {"sequence": "GGATCGGA", "PBM E-score": 0.0439},
      {"sequence": "GGCACACA", "PBM E-score": -0.136},
      {"sequence": "CCCAAGCG", "PBM E-score": -0.031},
      {"sequence": "GAGGGAAC", "PBM E-score": -0.0277},
      {"sequence": "CCGAGTGC", "PBM E-score": -0.0549},
      {"sequence": "CAGTGTCC", "PBM E-score": -0.141},
      {"sequence": "CGCATAGC", "PBM E-score": 0.265},
      {"sequence": "CTCTCTTC", "PBM E-score": -0.29},
      {"sequence": "AGATAAGA", "PBM E-score": 0.0794},
      {"sequence": "GAAACGAA", "PBM E-score": 0.41},
      {"sequence": "ACGTTTTG", "PBM E-score": -0.0436},
      {"sequence": "GCCGTATA", "PBM E-score": 0.48},
      {"sequence": "ACGAGATG", "PBM E-score": 0.38},
      {"sequence": "CCCAGCCC", "PBM E-score": -0.217},
      {"sequence": "CCTATAGC", "PBM E-score": -0.286},
      {"sequence": "GACGAACC", "PBM E-score": 0.0416},
      {"sequence": "CATCTTCA", "PBM E-score": -0.263},
      {"sequence": "GCTAACGA", "PBM E-score": 0.304},
      {"sequence": "CAAGCCTA", "PBM E-score": -0.0953},
      {"sequence": "TAACGACA", "PBM E-score": 0.381},
      {"sequence": "AAACGCTT", "PBM E-score": 0.156},
      {"sequence": "AAGATACG", "PBM E-score": 0.349},
      {"sequence": "CTTTCGTA", "PBM E-score": 0.416},
      {"sequence": "GAAAACTC", "PBM E-score": -0.114},
      {"sequence": "AACCGAGC", "PBM E-score": 0.325},
      {"sequence": "AACGTATG", "PBM E-score": 0.239},
      {"sequence": "AACGTCAC", "PBM E-score": -0.0182},
      {"sequence": "AATAAGTA", "PBM E-score": 0.0339},
      {"sequence": "AAGCTCAC", "PBM E-score": -0.0662},
      {"sequence": "GTTAACGA", "PBM E-score": 0.442},
      {"sequence": "AGTTTTCA", "PBM E-score": -0.0402},
      {"sequence": "CTTTCTCA", "PBM E-score": 0.0661},
      {"sequence": "GGCTCGGA", "PBM E-score": 0.0556},
      {"sequence": "GAAACGCC", "PBM E-score": 0.0519},
      {"sequence": "CTAGGTCA", "PBM E-score": -0.214},
      {"sequence": "CGTACGTC", "PBM E-score": 0.338},
      {"sequence": "ACGAGCCG", "PBM E-score": 0.371},
      {"sequence": "GTATCGGA", "PBM E-score": 0.229},
      {"sequence": "TACGATAA", "PBM E-score": 0.416},
      {"sequence": "CAAAACGA", "PBM E-score": 0.31},
      {"sequence": "ATGGGCCC", "PBM E-score": -0.0858},
      {"sequence": "AGCTTTTA", "PBM E-score": 0.163},
      {"sequence": "GACGAAAC", "PBM E-score": 0.251},
      {"sequence": "CGGTACCA", "PBM E-score": -0.0953},
      {"sequence": "AGGGTGAC", "PBM E-score": -0.128},
      {"sequence": "CTTCGTCC", "PBM E-score": -0.316},
      {"sequence": "TCACGTAA", "PBM E-score": 0.0344},
      {"sequence": "CCGTAGAA", "PBM E-score": 0.118},
      {"sequence": "AGTACCCA", "PBM E-score": -0.131},
      {"sequence": "GTTCTCCA", "PBM E-score": -0.109},
      {"sequence": "AAGCTGCG", "PBM E-score": -0.0191},
      {"sequence": "TAAGGCCA", "PBM E-score": -0.013},
      {"sequence": "CCATCGTA", "PBM E-score": 0.44},
      {"sequence": "ACCCTCTG", "PBM E-score": -0.236},
      {"sequence": "ACTCTACT", "PBM E-score": 0.0626},
      {"sequence": "CGTTACGC", "PBM E-score": 0.282},
      {"sequence": "CATCGTAG", "PBM E-score": 0.295},
      {"sequence": "CCCAAACG", "PBM E-score": 0.431},
      {"sequence": "ATGTCTCA", "PBM E-score": -0.192},
      {"sequence": "ACCCGTCA", "PBM E-score": -0.119},
      {"sequence": "TTCAGCAA", "PBM E-score": -0.0506},
      {"sequence": "CCCCAAGG", "PBM E-score": -0.378},
      {"sequence": "GTCTCACA", "PBM E-score": -0.0791},
      {"sequence": "ATACGGCC", "PBM E-score": 0.416},
      {"sequence": "CACGACAC", "PBM E-score": 0.114},
      {"sequence": "CTTCGTTA", "PBM E-score": 0.345},
      {"sequence": "GGTCGTAC", "PBM E-score": 0.462},
      {"sequence": "CGTAAACC", "PBM E-score": 0.364},
      {"sequence": "AATCGTAG", "PBM E-score": 0.241},
      {"sequence": "AGCAAGGA", "PBM E-score": -0.0783},
      {"sequence": "GACCGTGA", "PBM E-score": -0.166},
      {"sequence": "ACTTACGC", "PBM E-score": -0.0998},
      {"sequence": "ATATACTC", "PBM E-score": -0.0113},
      {"sequence": "AGGGGCCA", "PBM E-score": -0.215},
      {"sequence": "GTATATAA", "PBM E-score": 0.298},
      {"sequence": "CCTCTCAG", "PBM E-score": -0.352},
      {"sequence": "GCGTACTA", "PBM E-score": 0.0874},
      {"sequence": "GCGTATCA", "PBM E-score": 0.182},
      {"sequence": "ACGACTCT", "PBM E-score": 0.319},
      {"sequence": "CATACCGC", "PBM E-score": 0.00223},
      {"sequence": "AACGACTG", "PBM E-score": 0.389},
      {"sequence": "GTTCGTTA", "PBM E-score": 0.403},
      {"sequence": "ACGAGTGC", "PBM E-score": 0.377},
      {"sequence": "CATACGGA", "PBM E-score": 0.365}
    ]}
  ]
}
